From PubChem BioAssay (Tox21)
Results filed as inconclusive are left out. Activity calls are given as the source filed them. Unless noted, calls come from the whole dose curve; as a rule, active = well fitted curve in the direction sought with a large enough effect in the repeat runs; inconclusive = weak or mixed curves; inactive = no such curve, though single readings can be large; an effect the other way counts as inactive or inconclusive.

What was measured:
[1] = qHTS assay for small molecule agonists of the p53 signaling pathway (AID 651631; calls by dose curve; note: nearly all actives have a fitted effect of over 15% in size)
How it was run: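 Read-out is beta-lactamase FRET fluorescence measured 2 h after substrate addition at room temperature, in HCT-116 cells with a p53 response element-driven reporter exposed to compounds for 16 h at 37 °C.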

[2] = qHTS assay for small molecules that induce genotoxicity in human embryonic kidney cells expressing luciferase-tagged ATAD5 (AID 651632); note: nearly all actives have a fitted effect of over 15% in size
How it was run: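 Luminescent reporter readout, HEK293T ATAD5-luc line: 16 hr drug exposure (37C, 5% CO2) followed by Amplite, 30 min RT.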

[3] = qHTS assay for small molecule agonists of the p53 signaling pathway - cell viability (AID 651633; calls by dose curve;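 note: p53RE-bla HCT reporter cells with a stable beta-lactamase p53 reporter; series mostly up to about 83 µM; nearly all actives have a fitted effect of over 30% in size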)
How it was run: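 p53RE-bla cells were treated with compound for 16 hours at 37 C. Cytotoxicity was then measured as CellTiter-Glo luminescence after 30 min at room temperature.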

[4] = qHTS assay for small molecules that induce genotoxicity in human embryonic kidney cells expressing luciferase-tagged ATAD5 - cell viability (AID 651634; calls by dose curve; note: nearly all actives have a fitted effect of over 25% in size)
How it was run: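 Viability read: CellTiter-Fluor fluorescence, 30 min at 37C. Cells: HEK293T, luciferase-tagged ATAD5. Exposure: 15.5 hr, 37C, 5% CO2, compound or DMSO vehicle.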

[5] = qHTS assay for small molecule disruptors of the mitochondrial membrane potential - cell viability (AID 720634; calls by dose curve;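 note: human HepG2 liver cancer cells; series mostly up to about 83 µM; nearly all actives have a fitted effect of over 20% in size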)
How it was run: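 HepG2, 1 hr compound, 37 C. ATP luminescence via CellTiter-Glo, 30 min RT, same well as m-MPI.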

[6] = qHTS assay for small molecule disruptors of the mitochondrial membrane potential (AID 720635)
How it was run: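 HepG2 cells exposed to compound 1 hr at 37C, then Mito-MPS dye 30 min. Ratio read of aggregate (540/590 nm) versus monomer (490/535 nm) fluorescence.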

[7] = qHTS assay to test for compound auto fluorescence at 535 nm (green) in HepG2 cells (AID 720675)
[8] = qHTS assay to test for compound auto fluorescence at 460 nm (blue) in HEK293 cells (AID 720678)
How it was run: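 HEK293 cells (2,000/well, medium with 10% dialyzed FBS) attached 4-5 hr, then exposed to compound overnight at 37C, 5% CO2. Blue fluorescence read at 405/460 nm, with triamterene as reference fluorophore.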

[9] = qHTS assay to test for compound auto fluorescence at 590 nm (red) in HEK293 cells (AID 720679)
How it was run: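 HEK293 cells (2,000/well, 10% dialyzed FBS) attached 4-5 hr, then dosed with compound or DMSO and incubated overnight at 37C, 5% CO2. Red fluorescence read at 540/590 nm, Rose Bengal sodium as reference fluorophore.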

[10] = qHTS assay to test for compound auto fluorescence at 535 nm (green) in HEK293 cells (AID 720680)
[11] = qHTS assay to test for compound auto fluorescence at 460 nm (blue) in HEK293 cell free culture (AID 720681)
How it was run: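 Compounds were added to cell-free DMEM with 10% FBS and fluorescence read directly. The blue channel used 405 nm excitation and 460 nm emission, with triamterene as the reference fluorophore.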

[12] = qHTS assay to test for compound auto fluorescence at 535 nm (green) in HEK293 cell free culture (AID 720682)
How it was run: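 Fluorescein serves as the green reference fluorophore; each compound's intrinsic emission at 535 nm (excitation 485 nm) is reported as an equivalent amount of that dye, measured in serum-containing DMEM without cells.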

[13] = qHTS assay to test for compound auto fluorescence at 590 nm (red) in HEK293 cell free culture (AID 720683)
How it was run: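 Cell-free wells of DMEM with 10% FBS received compound, and intrinsic fluorescence was read at excitation/emission 540/590 nm. Values expressed as equivalence to Rose Bengal sodium.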

[14] = qHTS assay to test for compound auto fluorescence at 590 nm (red) in HepG2 cell free culture (AID 720684)
How it was run: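 Compound was pinned into wells holding MEM with 10% FBS and no cells, and red fluorescence was read at Ex/Em 540/590 nm. Signal is expressed as auto fluorescence equivalency relative to Rose Bengal sodium.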

[15] = qHTS assay to test for compound auto fluorescence at 460 nm (blue) in HepG2 cell free culture (AID 720685)
How it was run: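 Compound (23 nL) or DMSO pinned into cell-free MEM with 10% FBS; blue fluorescence read at 405/460 nm excitation/emission, expressed as auto-fluorescence equivalency to triamterene.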

[16] = qHTS assay to test for compound auto fluorescence at 535 nm (green) in HepG2 cell free culture (AID 720686)
[17] = qHTS assay to test for compound auto fluorescence at 460 nm (blue) in HepG2 cells (AID 720687)
How it was run: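 HepG2 cells in MEM with 10% FBS, attached overnight at 37 C, were exposed to compound or DMSO for 1 hr at 37 C, 5% CO2. Blue fluorescence was read at 405/460 nm, with triamterene as reference fluorophore.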

[18] = qHTS assay to test for compound auto fluorescence at 590 nm (red) in HepG2 cells (AID 720674)
How it was run: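 Fluorescence at 590 nm emission following 540 nm excitation was recorded from HepG2 wells one hour after compound transfer, with DMSO-only wells as vehicle and Rose Bengal sodium equivalency as the scale.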

[19] = target: Glucocorticoid receptor (Homo sapiens) (UniProt P04150); test: qHTS assay to identify small molecule agonists of the glucocorticoid receptor (GR) signaling pathway (AID 720691; active = well fitted activation curve with a large enough effect in the signal ratio in the repeat runs, not every such curve was filed as active; the % refers to the signal ratio)
How it was run: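 qHTS in GR-bla HeLa cells: 4 h settling at 37 C/5% CO2, 18 h compound incubation at 37 C, 2 h LiveBLAzer B/G FRET substrate at room temperature, fluorescence intensity measured.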

[20] = target: Glucocorticoid receptor (Homo sapiens) (UniProt P04150); test: qHTS assay to identify small molecule antagonists of the glucocorticoid receptor (GR) signaling pathway (AID 720692; active = well fitted inhibition curve with a large enough effect in the signal ratio in the repeat runs, not every such curve was filed as active; the % refers to the signal ratio)
How it was run: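 Inhibition of glucocorticoid signalling is measured in HeLa cells with a GRE-controlled beta-lactamase reporter; cells are co-treated with compound and 5 nM dexamethasone (final) for 18 h before FRET substrate readout.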
% is set by controls: 0 for no effect and ±100 for the full control effect.

Glucocorticoid receptor (Homo sapiens), sequence (P04150 whole entry, looked up): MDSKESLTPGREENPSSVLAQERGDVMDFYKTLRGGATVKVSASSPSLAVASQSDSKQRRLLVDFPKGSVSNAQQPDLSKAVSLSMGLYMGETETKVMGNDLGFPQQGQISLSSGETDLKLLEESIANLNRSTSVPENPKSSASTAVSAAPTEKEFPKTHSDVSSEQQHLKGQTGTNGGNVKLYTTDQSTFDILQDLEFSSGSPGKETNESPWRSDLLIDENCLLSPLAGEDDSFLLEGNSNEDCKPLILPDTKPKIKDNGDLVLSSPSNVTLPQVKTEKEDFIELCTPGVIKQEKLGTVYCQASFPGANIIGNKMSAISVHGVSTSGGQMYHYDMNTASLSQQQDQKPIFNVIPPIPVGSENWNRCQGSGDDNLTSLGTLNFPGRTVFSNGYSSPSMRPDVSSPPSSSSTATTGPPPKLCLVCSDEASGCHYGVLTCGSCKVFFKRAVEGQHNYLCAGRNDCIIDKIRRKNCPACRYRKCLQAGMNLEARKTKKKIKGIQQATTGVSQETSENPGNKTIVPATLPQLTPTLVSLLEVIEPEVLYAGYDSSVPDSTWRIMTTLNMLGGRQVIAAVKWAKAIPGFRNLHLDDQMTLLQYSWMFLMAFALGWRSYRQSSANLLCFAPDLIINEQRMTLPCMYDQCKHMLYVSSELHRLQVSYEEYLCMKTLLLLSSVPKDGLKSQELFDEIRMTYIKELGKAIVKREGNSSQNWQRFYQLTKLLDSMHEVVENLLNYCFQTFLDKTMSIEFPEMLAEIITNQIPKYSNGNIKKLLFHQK

Cn1nnc2c(C(N)=O)ncn2c1=O
inactive: outcome [1] | outcome [2] | outcome [3] | Potency [4] | outcome [5] | Potency [6] | outcome [7] | outcome [8] | outcome [9] | outcome [10] | outcome [11] | outcome [12] | outcome [13] | outcome [14] | outcome [15] | outcome [16] | outcome [17]

CC(=O)O[C@@H]1CC2CCC1(C)C2(C)C (some centres undefined)
inactive: outcome [1] | outcome [2] | outcome [3] | Potency [4] | outcome [5] | Potency [6] | outcome [18] | outcome [7] | outcome [8] | outcome [9] | outcome [10] | outcome [12] | outcome [13] | outcome [14] | outcome [15] | outcome [16] | outcome [17] | Potency [19] | outcome [20]

CC(C)=CCC[C@@](C)(O)[C@H]1CC=C(C)CC1
inactive: outcome [1] | outcome [2] | outcome [3] | Potency [4] | outcome [5] | Potency [6] | outcome [18] | outcome [7] | outcome [8] | outcome [10] | outcome [11] | outcome [12] | outcome [13] | outcome [14] | outcome [15] | outcome [16] | outcome [17] | Potency [19] | outcome [20]

CCCCOCC(C)O (centres undefined)
inactive: outcome [1] | outcome [2] | outcome [3] | Potency [4] | outcome [5] | outcome [18] | outcome [7] | outcome [8] | outcome [9] | outcome [10] | outcome [11] | outcome [12] | outcome [13] | outcome [14] | outcome [15] | outcome [16] | outcome [17] | Potency [19] | outcome [20]

CCc1occc(=O)c1O
inactive: outcome [1] | outcome [2] | outcome [3] | Potency [4] | outcome [5] | outcome [18] | outcome [7] | outcome [8] | outcome [9] | outcome [10] | outcome [12] | outcome [13] | outcome [14] | outcome [15] | outcome [16] | outcome [17] | Potency [19]

CNCCS(=O)(=O)O
inactive: outcome [1] | outcome [2] | outcome [3] | Potency [4] | outcome [5] | Potency [6] | outcome [18] | outcome [7] | outcome [8] | outcome [9] | outcome [10] | outcome [12] | outcome [13] | outcome [14] | outcome [15] | outcome [16] | outcome [17] | Potency [19] | outcome [20]

OCC1(CO)COCOC1
inactive: outcome [1] | outcome [2] | outcome [3] | Potency [4] | outcome [5] | outcome [18] | outcome [7] | outcome [8] | outcome [9] | outcome [10] | outcome [11] | outcome [12] | outcome [13] | outcome [14] | outcome [15] | outcome [16] | outcome [17] | Potency [19]

CCCCCCC1(C)CCC(=O)O1 (centres undefined)
inactive: outcome [1] | outcome [2] | outcome [3] | Potency [4] | outcome [5] | outcome [18] | outcome [7] | outcome [8] | outcome [9] | outcome [10] | outcome [11] | outcome [12] | outcome [13] | outcome [14] | outcome [15] | outcome [16] | outcome [17]

CCCCCc1cccc(=O)o1
inactive: outcome [1] | outcome [2] | outcome [3] | Potency [4] | outcome [5] | Potency [6] | outcome [7] | outcome [8] | outcome [9] | outcome [10] | outcome [11] | outcome [12] | outcome [13] | outcome [14] | outcome [15] | outcome [16] | outcome [17]

CC/C=C\CCOC(=O)c1ccccc1O
inactive: outcome [1] | outcome [2] | outcome [3] | Potency [4] | outcome [5] | outcome [18] | outcome [7] | outcome [8] | outcome [9] | outcome [10] | outcome [11] | outcome [12] | outcome [13] | outcome [14] | outcome [15] | outcome [16] | outcome [17] | Potency [19] | outcome [20]

CC1CCc2c(N3CCC(O)CC3)c(F)cc3c(=O)c(C(=O)O)cn1c23 (centres undefined)
inactive: outcome [1] | outcome [2] | outcome [3] | outcome [5] | outcome [18] | outcome [7] | outcome [8] | outcome [9] | outcome [10] | outcome [11] | outcome [12] | outcome [13] | outcome [14] | outcome [15] | outcome [16] | outcome [17] | Potency [19] | outcome [20]

O=C(O)c1cc2ccccc2nc1C(=O)O
inactive: outcome [1] | outcome [2] | outcome [3] | outcome [5] | outcome [18] | outcome [7] | outcome [8] | outcome [10] | outcome [11] | outcome [12] | outcome [13] | outcome [14] | outcome [15] | outcome [16] | outcome [17] | Potency [19] | outcome [20]

c1ccc2c(CC3=NCCN3)cccc2c1
inactive: outcome [1] | outcome [2] | outcome [3] | outcome [5] | Potency [6] | outcome [18] | outcome [7] | outcome [8] | outcome [10] | outcome [12] | outcome [13] | outcome [14] | outcome [15] | outcome [16] | outcome [17]

CN1CCOC(c2ccccc2)c2ccccc2C1 (centres undefined)
inactive: outcome [1] | outcome [2] | outcome [3] | Potency [4] | outcome [5] | fluorescence, % of fluorescein control [7] 0.0561% [at 18.6 µM] | fluorescence, % of triamterene [8] -0.11% [at 18.6 µM] | fluorescence, % of fluorescent control [9] 0.0791% [at 18.6 µM] | fluorescence, % of fluorescein [10] -0.0031% [at 18.6 µM] | fluorescence, % of fluorescent control [11] -0.103% [at 18.6 µM] | activity change [12] -0.0245% [at 18.6 µM] | fluorescence, % of fluorescent control [13] -0.107% [at 18.6 µM] | fluorescence, % of Rose Bengal [14] 0.115% [at 18.6 µM] | fluorescence, % of fluorescent control [15] -0.0245% [at 18.6 µM] | fluorescence, % of fluorescein control [16] 0.0063% [at 18.6 µM] | fluorescence, % of fluorescent control [17] 0.0046% [at 18.6 µM]

O=C(O)CSCC(=O)NC1CCSC1=O (centres undefined)
inactive: outcome [1] | outcome [2] | Potency [4] | outcome [5] | Potency [6] | outcome [18] | outcome [7] | outcome [8] | outcome [9] | outcome [10] | outcome [11] | outcome [12] | outcome [13] | outcome [14] | outcome [15] | outcome [16] | outcome [17]
